# Source: PubChem BioAssay (several laboratories)
# HIF-2a block: HIF-2a inhibition. actives 0.72% (n = 360,000). 786-0 RCC cells HIF-2a reporter, luciferase luminescence, overnight. AID 624352. inhibition, % at 18.8 µM;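 active = inhibition of the luminescence signal of 40% or more relative to plate controls, in a single-dose primary screen at 18.75 µM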
# MITF TRPM1 inh: MITF TRPM1 promoter inhibition in SK-MEL-5 cells; SK-MEL-5 TRPM1 promoter luciferase, 24 h; inhibition, % at 12.5 µM; actives 0.83% (n = 330,000);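 active = mean inhibition across replicates of 60% or more, whatever share of single replicates reaches that level; inconclusive = some that reach 60%, reason not given; inactive = mean inhibition across replicates below 60%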
# KKLEB cytotox: CF airway cell cytotoxicity counter-screen. KKLEB CF airway cells viability, ATPlite luminescence, overnight; stronger effect = lower value; cells stimulated with P. aeruginosa culture filtrate. activity change (cytotoxicity), % at 5 µM. actives 0.36% (n = 360,000);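 active = corrected activity change at or below -50% at 5 µM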
# CF NFkB block: blocks PAF-induced NF-kB reporter in cystic fibrosis cells; KKLEB NF-kB-GFP reporter, GFP fluorescence overnight; inhibition, % at 5 µM; actives 0.86% (n = 360,000); AID 588850;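 active = at least 50% inhibition at 5 µM, scaled per plate between neutral and stimulator controls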;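 note: PAF is a Pseudomonas aeruginosa culture filtrate used as stimulus; plate controls were PAF-stimulated DMSO wells for no effect and unstimulated DMSO wells for full effect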
# Peg3 prom inh: reduces Peg3 promoter-driven luciferase expression in HeLa; AID 588405; actives 1.7% (n = 360,000); inhibition, % at 20 µM; HeLa PEG-Prom luciferase reporter, luminescence, overnight;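 active = inhibition of at least 50% at 20 µM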
# Shn3 inh set2: reduces Shn3 3'UTR luciferase signal in osteoblasts. AID 588674. inhibition, % at 12.5 µM. actives 0.52% (n = 360,000). Clone20 osteoblast Shn3 3'UTR firefly luciferase, 24 h;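 active = mean inhibition of at least 75% with every replicate also reaching 75%; inconclusive = mean inhibition at least 75% but some replicate below; inactive = mean inhibition below 75%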;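 note: 0% = median of neutral control wells and 100% = pilot-screen positive control compound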
# CF NFkB conf: confirmation of cystic fibrosis induced NF-kB inhibitors; shares compounds with CF NFkB block; KKLEB CF airway cells, PAF-induced NF-kB-GFP fluorescence, overnight; inhibition, % at 5 µM; actives 64% (n = 1,300); in the data active = inhibition above about 40%;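 note: stimulus PAF is a Pseudomonas aeruginosa filtrate and not platelet activating factor; plate controls were DMSO wells with stimulus for no effect and unstimulated DMSO wells for full effect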
# * = called active by the depositor; ? = inconclusive; · = no result given. Most compounds without a hit are left out; they make up all but 2.7% or so of the library.
SMILES,HIF-2a block,MITF TRPM1 inh,KKLEB cytotox,CF NFkB block,Peg3 prom inh,Shn3 inh set2,CF NFkB conf
COc1ccc(C(=O)Nc2ccc(OCC(F)(F)C(F)F)c(C(F)(F)F)c2)cc1OC,-1,-3,-1,-6,24,-9,·
O=C(Nc1nc2ccc(Cl)cc2s1)[C@@H]1CCCN1C(=O)c1cccs1,-130,-22,-21,53*,-108,-16,39
Cc1oc2c(c1C(=O)O)C(=O)c1ccccc1C2=O,-98,53,11,39,-123,-21,·
CCCOc1ccc(C(=O)OCCN(CC)CC)cc1N,-15,6,4,75*,5,-4,16
c1ccc(-c2sc3ccccc3c2-c2ccc(OCCN3CCCC3)cc2)cc1,0,-16,-42,52*,93*,-3,-5
Cc1ccc(S(=O)(=O)CCC(=O)c2ccc(F)cc2)cc1,15,11,-44,85*,32,73,26
NC(=O)c1cc2ccc(O)cc2oc1=Nc1ccccc1,-110,-39,-28,82*,-119,-29,83*
CCCCCCc1nc2nc(Cl)c(Cl)nc2[nH]1,-55,·,16,60*,-14,-20,32
Cc1[nH]c2ccccc2c1C(=O)CSc1ccccc1,-172,-14,0,-4,-126,-55,·
O=C(OC1CCOC1=O)c1ccccc1C(=O)c1ccc(Cl)c([N+](=O)[O-])c1 (stereo unspecified),-8,3,-12,72*,-2,9,52*
CCOCC(=O)NC1CCc2cc(OC(=O)COCC)c(OC)c(OC)c2-c2ccc(SC)c(=O)cc21 (stereo unspecified),30,56,-28,52*,-16,9,83*
CN(C)S(=O)(=O)c1ccc(C(=O)Nc2nnc(SCC(=O)NCC3CCCO3)s2)cc1 (stereo unspecified),-24,-4,5,-21,-3,7,·
COc1ccc2nc(Nc3nc(CSc4nc5ccccc5[nH]4)cc(=O)[nH]3)nc(C)c2c1,-17,48,-46,103*,98*,41,101*
COc1ccccc1Cc1c(-c2cccc(Br)c2)nc2c(C)cc(Br)cn12,-173,·,-6,55*,-24,-9,5
COc1cc2c(c(OC)c1OC)-c1ccc(SC)c(=O)cc1C(NC(=O)C(F)(F)F)CC2 (stereo unspecified),16,52,-17,56*,-33,-2,84*
CC1CCN(C(=O)CCC(=O)Nc2ccc([N+](=O)[O-])cc2)CC1,-2,·,-12,-32,-22,5,·
CCOC(=O)c1ccc(-n2[nH]c(-c3ccccc3)cc2=O)cc1,-19,-3,-48,64*,-22,-18,76*
COCCn1c(=NC(=O)c2sc3ccccc3c2Cl)sc2cc(S(N)(=O)=O)ccc21,18,-10,-46,55*,10,70,24
CC(C)C[C@@H](CN1CCCC1CN1C(=S)NC[C@@H]1Cc1ccccc1)N1C[C@H](Cc2ccc(O)cc2)N(CCc2ccccc2)C1=S (stereo partly specified),-10,·,·,·,·,·,·
COc1cccc(C(O)c2nc(-c3ccccc3)cs2)c1 (stereo unspecified),-88,·,0,4,-46,-5,·
O=C(CCS(=O)(=O)c1ccccc1)N(CCCN1CCOCC1)c1nc2ccc(F)cc2s1,-180,-29,-38,59*,94*,-147,2
COc1ccc(-c2cc(=O)oc3cc(OC(=O)C4CCCCC4)ccc23)cc1,-7,0,0,74*,-13,8,84*
O=C(NC1CC1)c1ccc2nc([C@@H]3O[C@H](CO)[C@H](O)[C@H](O)[C@H]3O)[nH]c2c1,8,·,-7,-5,6,-6,·
CNC1(C)[C@H]2CC[C@H](C2)C1(C)C (stereo partly specified),-3,1,-10,-24,-6,16,·
O=C(N/N=C/c1ccccc1)c1[nH]c2ccc(Br)cc2c1-c1ccccc1,31,74*,-34,61*,-1,-2,85*
SMILES,HIF-2a block,MITF TRPM1 inh,KKLEB cytotox,CF NFkB block,Peg3 prom inh,Shn3 inh set2,CF NFkB conf
Cc1ccc(S(=O)(=O)c2c(C(=O)c3ccccc3)cnc3cc4c(cc23)OCCO4)cc1,8,-3,-44,51*,26,-4,-35
Cc1ccc(C(=O)Nc2cccc(C(F)(F)F)c2)cc1NC(=O)c1ccno1,-15,-13,-4,60*,27,4,71*
c1cnc2ccc(-n3ccnc3)cc2c1,4,·,-27,55*,2,0,49*
O=C(Nc1ccc2ccccc2c1)c1ccccc1O,-49,-5,-18,52*,-74,-13,79*
O=C1NC(=O)c2cc(Br)cc3cccc1c23,4,-4,11,-127,-22,15,·
CCN(CC)C(=O)C1=C(C)N(Cc2ccc(OC)cc2)C(=O)C(CC(=O)NCC2CCCCC2)C1 (stereo unspecified),-12,·,6,-9,8,-6,·
Cc1ccc(NC(=O)c2ccc(-c3cc(Cl)ccc3Cl)o2)c(C)c1,-192,·,-6,25,-156,4,·
CCc1nc2c(OCC(N)=O)cccn2c1N(C)C(=O)C(C)C,4,·,-5,12,4,-8,·
Cc1ccc2c(c1)CCO[C@@]21O[C@H](CCO)C[C@H](O)[C@H]1O,7,·,-7,14,-1,-2,·
CC(=O)N(CC(C)C(=O)O)c1c(I)cc(I)c(N)c1I (stereo unspecified),33,-2,33,64*,4,2,21
COc1ccc(-c2nc(N3CCOCC3)nc3n[nH]c(N)c23)cc1,29,24,-26,69*,22,26,56*
O=C(Nc1ccc(F)cc1)Nc1nnc(COc2ccccc2F)s1,-2,-6,-24,58*,45,6,44*
CCc1nnc(NC(=O)CSc2ccc(-c3nc4ccc(C)cc4[nH]3)cn2)s1,-153,20,-42,12,-259,-2,·
CC(C)CCN1C(=O)c2ccccc2C1c1nnnn1-c1ccc2c(c1)OCCO2 (stereo unspecified),1,·,·,·,·,·,·
Cc1cccc(C(=O)N[C@H](C(=O)Nc2nc3ccccc3[nH]2)C(C)C)c1,28,45,-30,66*,17,28,83*
CCN1CCN(Cc2ccc(NC(=O)c3ccc(C)c(NC(=O)N4CCNC4=O)c3)cc2C(F)(F)F)CC1,3,12,-1,50*,0,7,60*
NS(=O)(=O)c1ccc(CNC(=O)/C=C/c2cccc(Cl)c2)cc1,15,7,-2,-8,10,-1,·
